Data as given in PubChem BioAssay (NCI).
Compounds without any hit were thinned out: in the full panel of roughly 83,000, 20% have a hit.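 96-well plates, one dose, 48 hours. Percent growth reported; active if below 10.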 The source made the active and inactive calls.

Legend:
Assay in all cases: NCI-60 one-dose screen, 48 h (100 = growth as untreated, 0 = no growth, -100 = all killed)
Conditions in all cases: 10 µM unless noted
[1] = test system: SK-MEL-2 melanoma
[2] = test system: EKVX NSCLC
[3] = test system: SN12C renal
[4] = test system: UO-31 renal
[5] = test system: TK-10 renal
[6] = test system: ACHN renal
[7] = test system: A498 renal
[8] = test system: CCRF-CEM leukemia
[9] = test system: SR leukemia
[10] = test system: RPMI-8226 leukemia
[11] = test system: OVCAR-8 ovarian
[12] = test system: OVCAR-5 ovarian
[13] = test system: OVCAR-4 ovarian
[14] = test system: SK-OV-3 ovarian
[15] = test system: IGROV1 ovarian
[16] = test system: OVCAR-3 ovarian
[17] = test system: HS 578T breast
[18] = test system: NCI/ADR-RES ovarian
[19] = test system: T-47D breast
[20] = test system: MOLT-4 leukemia

Measured: growth

COC(=O)[C@]1(C)CCC[C@]2(C)[C@H]3C[C@H]4C(C(C)C)=C[C@]3(CC[C@H]21)[C@@H]1C(=O)N(CCC#N)C(=O)[C@@H]14
inactive: [1] 88.6% | [2] 79.5% | [3] 90.2% | [4] 76.1% | [5] 104% | [6] 96.3% | [7] 105% | [8] 61.8% | [9] 80.4% | [10] 62% | [11] 85.5% | [12] 116% | [13] 71.7% | [14] 98.8% | [15] 86.2% | [16] 88.9% | [17] 89.4% | [18] 84.4% | [19] 69.9%

O=C(O)CCNC1CCCCC1
active: [1] -21.2%
inactive: [2] 115% | [3] 88.3% | [4] 83.4% | [5] 118% | [6] 103% | [7] 94.6% | [20] 103% | [9] 105% | [10] 96.3% | [11] 99.9% | [12] 86% | [13] 103% | [14] 101% | [15] 105% | [16] 108% | [17] 96.6% | [18] 93.1% | [19] 104%

CCCCCCC/C=C/[C@H]1O[C@]23C(=O)C[C@@]4(C[C@@H](OC5OC(CO)C(O)C(O)C5O)C[C@@H]4[C@H]2C=C1C)OC3=O (stereo partly specified)
inactive: [2] 86.9% | [3] 26.7% | [5] 35.8% | [7] 70.1% | [11] 14.5% | [12] 27.7% | [13] 29.6% | [14] 71.9% | [15] 15.9% | [17] 61.7%
active: [1] -9.46% | [4] 3.36% | [6] 4.9% | [20] 8.32% | [9] 6.22% | [10] -1.42% | [16] 9.92% | [18] -5.53%

CC1CCCN(CCCCCOc2ccc3oc4ccccc4c(=O)c3c2)C1 (stereo unspecified)
inactive: [1] 82.3% | [2] 84% | [3] 64.3% | [4] 61.2% | [5] 82.3% | [6] 98.9% | [7] 75.9% | [20] 49% | [9] 36.4% | [10] 50.7% | [11] 77.5% | [12] 79.4% | [13] 83.1% | [14] 99.7% | [15] 67.3% | [16] 77.9% | [17] 77.8% | [18] 73.3% | [19] 65.4%

COc1ccc2[nH]c(=O)c(/C=C/C(=O)/C=C/c3ccc(O)c(OC)c3)cc2c1
active: [3] 4.69% | [4] -70.8% | [8] 3.63% | [9] 1.27% | [10] -18.5% | [11] 1.42% | [16] -11.2%
inactive: [1] 78.3% | [2] 59.4% | [5] 61.1% | [6] 49.9% | [7] 89.7% | [12] 59.4% | [13] 64.3% | [14] 56.5% | [17] 25.5% | [18] 47.9% | [19] 26%

CC(C)NS(=O)(=O)c1cccc(-c2ccc3c(=O)n(CCCN)c4c(c3c2)C(=O)c2ccccc2-4)c1
inactive: [1] 111% | [2] 100% | [3] 113% | [4] 93.2% | [5] 96.8% | [6] 101% | [7] 103% | [20] 95.6% | [9] 77.6% | [10] 102% | [11] 97.6% | [12] 109% | [13] 85.2% | [14] 107% | [15] 102% | [16] 99% | [17] 105% | [18] 98.6% | [19] 103%

O=C(CCCCCCCCC(=O)Nc1cccc(C2=NCCN2)c1)Nc1cccc(C2=NCCN2)c1
inactive: [1] 99.8% | [2] 105% | [3] 81.6% | [4] 96.3% | [5] 92.4% | [6] 112% | [7] 93.5% | [20] 89.4% | [9] 65.5% | [10] 78.6% | [11] 107% | [12] 109% | [13] 102% | [14] 113% | [15] 104% | [16] 112% | [17] 113% | [18] 104% | [19] 81%

Nc1ccccc1NS(=O)(=O)c1ccc(Cl)cc1
inactive: [1] 93.7% | [2] 98.4% | [3] 103% | [4] 83.9% | [5] 90.8% | [6] 94.8% | [7] 81.5% | [20] 97.1% | [9] 89.6% | [10] 95% | [11] 108% | [12] 95.3% | [13] 100% | [14] 105% | [15] 98.3% | [16] 105% | [17] 98.6% | [18] 97.3% | [19] 106%

Nc1c(C(=O)c2ccccc2)sc2nc(-c3cc4ccccc4o3)cc(-c3ccc(Cl)cc3)c12
inactive: [1] 84.1% | [2] 103% | [3] 165% | [4] 79.1% | [5] 137% | [6] 82.9% | [7] 199% | [20] 101% | [9] 108% | [10] 82.7% | [11] 95.8% | [12] 107% | [13] 98.3% | [14] 106% | [15] 55.8% | [16] 85.1% | [17] 136% | [18] 108% | [19] 90%

CC(=O)Nc1ccc2c(c1)Cc1cc(F)ccc1-2
inactive: [1] 94.8% | [2] 104% | [3] 107% | [4] 56.8% | [5] 104% | [6] 104% | [7] 73.2% | [20] 89.4% | [9] 87.5% | [10] 93.6% | [11] 97.5% | [12] 106% | [13] 109% | [14] 106% | [15] 92.8% | [16] 98.6% | [17] 103% | [18] 97.5% | [19] 82.8%

Cc1cnc(SCc2ccc(Cl)cc2Cl)nc1Nc1ccc(Cl)c(Cl)c1
inactive: [1] 87.9% | [2] 94.2% | [3] 93% | [4] 74.6% | [5] 100% | [6] 96.4% | [7] 85.7% | [20] 59.5% | [9] 72% | [10] 86.7% | [11] 91.9% | [12] 103% | [13] 93.9% | [14] 97.9% | [15] 82.8% | [16] 99.6% | [17] 90.8% | [18] 95.9% | [19] 68%

CCCCc1ccc(N=Nc2ccc(OCC[N+](C)(C)C)cc2)cc1
inactive: [1] 93.6% | [2] 85.1% | [3] 31% | [4] 88.1% | [5] 31.3% | [6] 67% | [7] 67.5% | [8] 62.4% | [9] 76% | [10] 17.8% | [11] 26.8% | [12] 76.2% | [13] 71.8% | [14] 74.8% | [15] 19.2% | [16] 30.2% | [17] 72.3% | [18] 104% | [19] 88.7%

C=C1C(=O)O[C@H]2[C@H]1CC/C(COC(=O)CCCCCCCCC(=O)OC/C1=C/CC[C@@]3(C)O[C@H]3[C@H]3OC(=O)C(=C)[C@@H]3CC1)=C\CC[C@@]1(C)O[C@@H]21
active: [2] 8.84% | [3] -1.39% | [4] -75.2% | [5] 0.838% | [6] -23.2% | [8] 2.5% | [9] -2.09% | [10] -6.37% | [15] -19.2% | [16] 2.11% | [18] 2.99% | [19] -27.3%
inactive: [1] 22% | [7] 96.8% | [11] 10.2% | [12] 28.9% | [13] 29% | [14] 86.9% | [17] 10.3%

O=C(Nc1nc(-c2ccccc2Cl)cs1)c1cc(-c2ccc(Br)cc2)nc2ccccc12
active: [19] 9.58%
inactive: [1] 26.6% | [2] 35.6% | [3] 69.9% | [4] 42% | [5] 49.4% | [6] 49.7% | [7] 22.6% | [8] 44.9% | [9] 53% | [10] 29% | [11] 43.1% | [12] 70.6% | [13] 46.6% | [14] 31.8% | [15] 61.4% | [16] 47% | [17] 79.6% | [18] 57.2%

O=CN1N=C(c2ccc3c(c2)OCO3)CC1c1cccc(Nc2ccnc3cc(C(F)(F)F)ccc23)c1 (stereo unspecified)
inactive: [1] 76.1% | [2] 75.2% | [3] 88.9% | [4] 63.7% | [5] 76.9% | [6] 85.8% | [7] 72.5% | [8] 66.5% | [9] 29.9% | [10] 40.2% | [11] 83.8% | [12] 97.7% | [13] 69.6% | [14] 77.4% | [16] 67.4% | [17] 96.1% | [18] 76.8% | [19] 45.8%

O=C(Nc1nc2ccc(C(F)(F)F)cc2s1)c1cc(Cl)ccc1O
inactive: [11] 12.9% | [12] 28% | [13] 20.2% | [15] 30.8%
active: [1] -11.4% | [2] -1.23% | [3] 9.78% | [4] 7.2% | [5] 4.94% | [6] 2.6% | [7] -26.8% | [20] 1.46% | [9] 0.767% | [10] -5.53% | [14] -16.2% | [16] 8.08% | [17] 5.64% | [18] -4.36% | [19] -5.13%
